Measured values: PubChem BioAssay (NCI)
Values joined by “and” are separate entries in the source; they are usually repeats but may differ in a detail not shown here. Equal entries are not always repeated. This is part of a sample that, as a whole, favours compounds with a hit. Of some 83,000 tested, about 20% had one in any assay.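 Single-dose data. Exposure time 48 hours. Values below 10 considered active.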 Active and inactive are the calls of the source.

Each molecule was assayed on ACHN renal (assay: NCI-60 one-dose screen, 48 h (100 = growth as untreated, 0 = no growth, -100 = all killed)). Settings: 10 µM.
Protocol: Growth inhibition of the ACHN human tumor cell line is measured as a screen for anti-cancer activity. Cells are grown in 96 well plates and exposed to the test compound for 48 hours. Compounds are tested at a single concentration, which is 10^-5 M for most compounds. The reported endpoint is percent growth (GI% or GIPRCNT), where numbers from 0 - 100% represent growth inhibition, and numbers from -100% - 0 represent cell death. For example, a value of 40 represents 60% growth inhibition. A value of 0 means no net growth occurred over the course of the experiment. A value of -40 indicates 40% of cells at the beginning of the experiment died by the end of the experiment. A value of -100 means all cells are dead at the end of the experiment.
NCI-60 Human Tumor Cell Lines Screen was performed using the standard one-dose NCI protocol, which is described in more detail at https://dtp.cancer.gov/discovery_development/nci-60/default.htm.
Compounds with GIPRCNT values below 10 were considered active. Activity score was based on GIPRCNT using the following formula: […]
Score is 0 for GIPRCNT values of 100 or above, 50 for GIPRCNT values of 0, and 100 for GIPRCNT values of -100.

| SMILES | growth |
| --- | --- |
| COc1cc(/C=C(/C)[N+](=O)[O-])ccc1O | -39.8% (active) and 16.4% (inactive) |
| C[CH2][Hg][S]c1ccccc1C(=O)O | -92.9% (active) |
| Cn1c(O)c(N=O)c(=O)n(C)c1=O | 110% (inactive) and 105% (inactive) |
| O=[N+]([O-])c1cc[n+]([O-])c2ccccc12 | -42.4% (active) |
| CC/C(=C/c1ccc(OC)cc1)[N+](=O)[O-] | -43% (active) |
| COc1cc(/C=C/[N+](=O)[O-])cc(OC)c1OC | -42.2% (active) |
| CCOP(=O)(OCC)/C(C#N)=C/c1ccc(Br)cc1 | 98.6% (inactive) |
| Oc1c(I)cc(I)cc1I | 103% (inactive) |
| C=NCC#N | 96.7% (inactive) and 105% (inactive) |
| Cc1ccc(C(=O)C2C(c3ccccc3)N2C2CCCCC2)cc1 (stereo not given) | 113% (inactive) and 97.9% (inactive) |
| COc1cc2c(c(OC)c1OC)-c1ccc(O)c(=O)cc1[C@@H](NC(C)=O)CC2 | 61.2% (inactive) |
| CC12OOC(c3ccccc31)c1c2ccc2ccccc12 (stereo not given) | -100% (active) |
| ClCc1ccc2ccccc2n1 | 96.8% (inactive) |
| [Cl][Hg][c]1ccc(Cl)s1 | -80.9% (active) |
| COc1cc2c(cc1OC)C13CCN4CC5=CCOC6CC(=O)N2C1C6C5CC43 (stereo not given) | 99.6% (inactive) and 107% (inactive) |
| CC/C(=C/c1ccc(OC)cc1OC)[N+](=O)[O-] | -43.1% (active) |
| O=[N+]([O-])c1ccc(N(CCO)CCO)c2c1no[n+]2[O-] | -12.3% (active) |
| CS(=N)(=O)CCC(N)C(=O)O (stereo not given) | 103% (inactive) |
| S=C=NCCc1ccccc1 | 72% (inactive) |
| Cc1cc(C(C)(C)c2ccc(O)c(C)c2)ccc1O | 88.7% (inactive) |

| SMILES | growth |
| --- | --- |
| O=[N+]([O-])c1ccc(N2CCOCC2)c2c1no[n+]2[O-] | 13.6% (inactive) |
| CC(C)C1(NC(=O)C2CC3c4cccc5[nH]cc(c45)CC3N(C)C2)OC2(O)C3CCCN3C(=O)C(Cc3ccccc3)N2C1=O (stereo not given) | 83% (inactive) |
| [Cl][Sn]([c]1ccccc1)([c]1ccccc1)[c]1ccccc1 | -89.2% (active) |
| COS(=O)(=O)c1ccccc1 | 101% (inactive) |
| CC(C)(C)OOC(=O)/C=C\C(=O)OOC(C)(C)C | 108% (inactive) |
| NNc1ccccc1 | 64.5% (inactive) |
| O=c1[nH]c2ccccc2n1C1CCN(CCCC(c2ccc(F)cc2)c2ccc(F)cc2)CC1 | 44.4% (inactive) |
| CC(=O)Nc1c2sscc-2n(C)c1=O | -100% (active) |
| [O-][n+]1ccccc1S | 32.2% (inactive) |
| Cc1ccc(NC(=O)CBr)cc1 | 108% (inactive) |
| O=[N+]([O-])c1ccc(Br)c([N+](=O)[O-])c1 | 52.6% (inactive) |
| COc1ccccc1/C=C/[N+](=O)[O-] | 55.5% (inactive) |
| COC(C(=O)C(O)C(C)O)C1Cc2cc3cc(OC4CC(OC(C)=O)C(OC5CC(O)C(OC)C(C)O5)C(C)O4)cc(O)c3c(O)c2C(=O)C1OC1CC(OC2CC(OC3CC(C)(O)C(OC(=O)C(C)C)C(C)O3)C(O)C(C)O2)C(O)C(C)O1 (stereo not given) | 3.27% (active) |
| C/C1=C\[C@H](C)C[C@H](C)OC(=O)C[C@H](c2ccc(O)cc2)NC(=O)[C@@H](Cc2c(Br)[nH]c3ccccc23)N(C)C(=O)[C@H](C)NC(=O)[C@@H](C)C1 | -18.7% (active) |
| Cc1cc([N+](=O)[O-])c2ccccc2[n+]1[O-] | -35.6% (active) and -73.4% (active) |
| O=C1CCC(=O)N1SC(Cl)(Cl)Cl | 110% (inactive) |
| CC1CCC2(OC1)OC1C(O)C3C4CCC5CC(OC6OC(CO)C(OC7OC(CO)C(O)C(OC8OCC(O)C(O)C8O)C7OC7OC(CO)C(O)C(OC8OC(CO)C(O)C(O)C8O)C7O)C(O)C6O)C(O)CC5(C)C4CCC3(C)C1C2C (stereo not given) | 1.57% (active) |
| C/C(=C\c1ccc(Cl)c(Cl)c1)[N+](=O)[O-] | -70.7% (active) and 105% (inactive) |
| O=[P+](O)c1ccccc1 | 102% (inactive) |
| COc1ccc(/C=C\[N+](=O)[O-])cc1OC | 64.4% (inactive) and 79.1% (inactive) |
